Reference: the supplement of paper PMC7411640
Structures can show the parent of a compound that is named as a salt.

Test system: MDA-MB-468
Experiment: phospho-S6 immunofluorescence (DAPI-normalised), per-plate z-score; higher = higher phospho-S6 signal (less pathway suppression)
Conditions: 24 h
Experimental: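 GPCR-targeted compound library (MedChemExpress HY-L006) tested on MDA-MB-468 PTEN-null TNBC cells in 384-well plates at 0.1, 1 or 10 uM, combined with vehicle, GDC0941 450 nM or lapatinib 1 uM, for 24 h. Phospho-S6 (S240/244) immunofluorescence normalised to DAPI and expressed as a per-plate z-score; values are the mean of biological triplicates.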

Compound	phospho-S6 immunofluorescence (z-score) (co-treatment: GDC0941 450 nM)	phospho-S6 immunofluorescence (z-score) (co-treatment: lapatinib 1 uM)	phospho-S6 immunofluorescence (z-score) (co-treatment: vehicle)
COc1cc2c(cc1OC)-c1cc3ccc4c(c3c[n+]1CC2)OCO4 [Epiberberine (chloride)] (compound 10 µM)	-0.39	0.22	1.66
O=C(Nc1ccc(Cl)cc1CN1C(=O)c2ccccc2C1=O)c1ccccc1O (compound 10 µM)	-1.83	-0.3	-0.57
CNc1nc(NCc2ccc(NS(C)(=O)=O)cc2Cl)cc(-c2ccccn2)n1 (compound 10 µM)	-3.45	-5.07	-4.83
CN(C)CC/C=C1/c2ccccc2Sc2ccc(Cl)cc21 [Chlorprothixene] (compound 10 µM)	0.1	-3.66	0.41
c1ccc(CN(CC2=NCCN2)c2ccccc2)cc1 [Antazoline (hydrochloride)] (compound 10 µM)	0.27	0.23	1.23
Nc1nc(NCCc2ccc(O)cc2)nc2nc(-c3ccco3)nn12 (compound 10 µM)	-1.88	0.67	1.01
c1ccc2c(c1)N=C(N1CCNCC1)c1ccccc1N2 [DREADD agonist 21] (compound 10 µM)	-0.11	-1.74	-0.53
COc1ccccc1N1CCN(CCN(C(=O)C2CCCCC2)c2ccccn2)CC1 (compound 10 µM)	-0.49	0.26	-0.79
C[C@]12C=CC(=O)C=C1CC[C@@H]1[C@@H]2C(=O)C[C@@]2(C)[C@H]1CC[C@]2(O)C(=O)CO [Prednisone] (compound 10 µM)	0.55	1.24	0.94
CCCCc1oc2ccc(NS(C)(=O)=O)cc2c1C(=O)c1ccc(OCCCN(CCCC)CCCC)cc1 [Dronedarone] (compound 10 µM)	-3.7	-8.99	-9.98
Fc1ccc(-c2cncc(CN3CCN(c4cccc5c4OCCO5)CC3)c2)cc1 [Adoprazine] (compound 10 µM)	-2.84	-1.05	-2.49
O=C1CCc2ccc(OCCCCN3CCN(c4cccc(Cl)c4Cl)CC3)cc2N1 [Aripiprazole] (compound 10 µM)	-3.14	-5.16	-3.2
C[C@]12C=CC(=O)C=C1CC[C@@H]1[C@@H]2[C@@H](O)C[C@@]2(C)[C@H]1CC[C@]2(O)C(=O)CO [Prednisolone] (compound 10 µM)	0.01	1.18	0.05
CN1CCN(C2=Nc3ccccc3Oc3ccc(Cl)cc32)CC1 [Loxapine] (compound 10 µM)	0.6	-0.55	0.95
CN1[C@@H]2CC[C@H]1C[C@@H](OC(c1ccccc1)c1ccccc1)C2 [Benztropine (mesylate)] (compound 10 µM)	1.67	-1.69	0.29
Cc1c(CC(=O)O)c2cccnc2n1Cc1ccc(S(C)(=O)=O)cc1C(F)(F)F [Fevipiprant] (compound 10 µM)	-2.62	-1.74	-0.9
CCN1CCCC1CNC(=O)c1cc(S(N)(=O)=O)ccc1OC (stereo not given) [Sulpiride] (compound 10 µM)	-0.13	0.19	0.05
O=S(=O)(O)c1cc(O)ccc1O [Ethamsylate] (compound 10 µM)	0	-0.05	0.76
c1ccc(NCc2ccc(CNc3ccccn3)cc2)nc1 (compound 10 µM)	0.88	-0.48	0.72
CN(C)CCOC(C)(c1ccccc1)c1ccc(Cl)cc1 (stereo not given) [Chlorphenoxamine] (compound 10 µM)	-4.26	-7.36	-4.5
